In the library only some 3.7% were active in any assay of this set; here they are far more common.
TIM10 inh = inhibits growth of TIM10 yeast strain; inhibition, % at 10 µM; 330,000 tested, 1.4% active; S. cerevisiae TIM10 strain growth, BacTiter-Glo luminescence, 24 h; AID 463195;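 active = inhibition of 40% or more at the single tested concentration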;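 also: wild-type TIM10 isogenic control strain grown at permissive 25 °C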
Rce1 inh = inhibitors of yeast Ras-converting enzyme. 290,000 tested, 0.27% active. yeast membranes, quenched prenylated peptide cleavage fluorescence. calls only. AID 2563. Q03530;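 active = fall in fluorescence gain of 50% or more versus controls, with final raw signal at or below 3038400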;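 also: plate controls were neutral control wells for no effect and wells lacking membranes for full effect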
Target sequence (Q03530 whole entry, looked up): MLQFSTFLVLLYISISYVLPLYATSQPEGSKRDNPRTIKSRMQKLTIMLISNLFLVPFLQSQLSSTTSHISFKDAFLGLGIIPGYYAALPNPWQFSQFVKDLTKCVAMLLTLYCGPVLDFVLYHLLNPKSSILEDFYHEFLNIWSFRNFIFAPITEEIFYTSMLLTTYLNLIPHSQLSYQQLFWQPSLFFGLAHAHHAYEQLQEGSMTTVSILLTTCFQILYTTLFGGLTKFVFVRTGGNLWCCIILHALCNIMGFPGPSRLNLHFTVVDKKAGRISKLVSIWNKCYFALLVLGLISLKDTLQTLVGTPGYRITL
tim10-1 inh = inhibits growth of tim10-1 mutant yeast. 330,000 tested, 2.2% active. S. cerevisiae tim10-1 ts strain growth, BacTiter-Glo, 24 h. AID 463190. inhibition, % at 20 µM;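 active = inhibition of at least 40%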;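 also: mutant grown at 25 °C; 0% = DMSO wells with yeast and 100% = wells holding no yeast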
tim23-1 inh = inhibits growth of tim23-1 mutant yeast | S. cerevisiae tim23-1 growth, BacTiter-Glo luminescence, 24 h | inhibition, % at 20 µM | 330,000 tested, 1.3% active | AID 463212;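 active = growth inhibition of the mutant yeast at or above 50%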;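 also: temperature-sensitive mutant grown at 25 °C; plate controls were DMSO-treated mutant yeast for no effect and medium wells lacking yeast for full effect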
PfHsp90 set2 = reduces growth (ATP signal) of yeast expressing P. falciparum Hsp90 | S. cerevisiae expressing PfHsp90, BacTiter-Glo ATP, 48 h; yeast lacking PDR1 and PDR3 efflux regulators | inhibition, % at 9.4 µM | 310,000 tested, 0.32% active | AID 504621;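 active = every replicate shows inhibition above about 80%, whatever the replicate mean, limit read from the data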;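 also: 0% = DMSO neutral controls and 100% = 20 µM radicicol positive controls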
tim10-1 confirm = tim10-1 yeast growth inhibition, confirmed; inhibition, % at 20 µM; 7,400 tested, 56% active; shares compounds with tim10-1 inh; AID 463213; S. cerevisiae tim10-1 ts strain growth, BacTiter-Glo, 24 h;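 active = inhibition of yeast growth at or above a set limit in either of two repeat tests at 20 µM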;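 also: tim10-1 mutant grown at permissive 25 °C to find synthetic lethal compounds; 0% = DMSO yeast wells and 100% = medium wells without yeast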
TIM10 conf = TIM10 yeast growth inhibition, confirmed. 4,600 tested, 63% active. shares compounds with TIM10 inh. S. cerevisiae tim10 strain growth, BacTiter-Glo luminescence, 24 h. AID 463215. inhibition, % at 10 µM;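 active = inhibition of yeast growth at or above a set limit in either of two replicates at 10 µM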;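 also: this counterscreen used the strain with wild-type TIM10; 0% = yeast with DMSO and 100% = medium wells lacking yeast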
tim23-1 conf = confirmation of tim23-1 mutant yeast growth inhibitors. shares compounds with tim23-1 inh. S. cerevisiae tim23-1 growth, BacTiter-Glo luminescence, 24 h. 4,400 tested, 83% active. inhibition, % at 20 µM. AID 463218;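 active = inhibition above about 39% in either of two replicate wells at 20 µM, limit read from the data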;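 also: temperature-sensitive tim23-1 mutant grown at 25 °C; 0% = DMSO wells with yeast and 100% = medium wells without yeast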
Starred values were filed as active, the others as inactive; i = inactive; nt = no result given.

SMILES	TIM10 inh	Rce1 inh	tim10-1 inh	tim23-1 inh	PfHsp90 set2	tim10-1 confirm	TIM10 conf	tim23-1 conf
Cc1cc(C)c(S(=O)(=O)N2CCCCC2)c(C)c1N(C)S(=O)(=O)c1ccc(Cl)cc1	10	i	23	17	3	nt	nt	nt
Cc1cc(C(=O)O/N=C(\N)c2ccc(C(C)(C)C)cc2)no1	61*	i	47*	70*	nt	58*	45*	78*
Cc1cccc(N2C(=O)/C(=C\c3ccc(OC(F)F)cc3)c3ccccc3C2=O)c1	34	i	51*	68*	97*	25	nt	58*
O=c1[nH][nH]c(-c2ccccc2O)c1C(C[N+](=O)[O-])c1ccc(Br)cc1 (configuration not stated)	53*	i	52*	62*	2	44*	-22	65*
CCNC(=S)N1CCN(c2ccccn2)CC1	0	i	8	7	3	nt	nt	nt
O=C(CCCN1C(=O)/C(=C\c2ccco2)SC1=S)Nc1ccc2ccccc2c1	39	i	44*	78*	-21	39*	nt	70*
O=C(NCCc1ccc(C(F)(F)F)cc1)C1CCC(=O)N(CCCc2ccccc2)C1 (configuration not stated)	19	i	11	11	12	nt	nt	nt
COc1ccc(C(=O)COC(=O)CCc2nc3ccccc3[nH]c2=O)cc1Br	-23	i	-18	-16	-7	nt	nt	nt
O=C1CC2(CCCC2)C(=O)N1CN1CCN(S(=O)(=O)c2ccc(Cl)c(Cl)c2)CC1	-12	nt	-1	-5	nt	nt	nt	nt
COc1ccc(OC)c(/C=C/C(=O)N2CCCc3ccccc32)c1	7	i	17	30	-4	nt	nt	nt
[O-][n+]1c2c(c3c4non(O)c4ccc31)CCCC2	61*	i	70*	63*	-11	70*	52*	64*
Oc1c(Cl)cc(Cl)cc1/C=N/NC(=S)NC1CC2C=CC1C2 (configuration not stated)	36	i	48*	57*	-20	50*	nt	72*
CC1(c2ccccc2Cl)NC(=O)N(CC(=O)N2CCN(S(=O)(=O)c3ccccc3)CC2)C1=O (configuration not stated)	7	i	6	-6	8	nt	nt	nt
CCc1ccc(C(=O)Cn2ncc(Cl)c(Cl)c2=O)cc1	-1	i	5	-2	0	nt	nt	nt
CCOc1ccc(NC(=O)CN(C)C(=O)CC2CCCC2)cc1OCC	-5	nt	-2	-6	8	nt	nt	nt
OCCCNc1nc(-c2ccc(Br)cc2)nnc1-c1ccc(Cl)cc1	12	i	42*	54*	40	31*	nt	59*
Cc1ccc(C(=O)Nc2ccc(Br)c(C(F)(F)F)c2)cc1	63*	i	75*	67*	nt	45*	63*	62*
Oc1c(Cl)cc(Cl)cc1/C=N/Nc1ncc(Br)cn1	-1	i	12	-4	-7	nt	nt	nt
O=C(Cc1ccc(F)cc1)c1ccc(O)cc1O	37	i	44*	55*	18	35*	nt	44*
COc1ccc(CCNC(=O)c2nn(C)c3c2CS(=O)(=O)c2ccccc2-3)c(OC)c1	9	i	29	23	5	nt	nt	nt
O=C(N/N=C/c1ccc(Br)cc1)c1ccccc1-n1cccc1	37	i	42*	54*	1	37*	nt	51*
Cc1ccc(-n2cnc3scc(-c4cccs4)c3c2=O)cc1	31	i	41*	50*	-11	45*	nt	58*
COc1ccccc1-c1ccc(/C=C2/C=C(C)OC2=O)o1	27	i	31	23	-30	nt	nt	nt
CCOCc1c(C(=O)NC2CCCCCC2)oc2ccccc12	-11	i	-1	29	6	nt	nt	nt
O=C(NC(=S)Nc1cccc2cc(O)ccc12)c1ccccc1Br	15	i	46*	51*	5	21	nt	49*
SMILES	TIM10 inh	Rce1 inh	tim10-1 inh	tim23-1 inh	PfHsp90 set2	tim10-1 confirm	TIM10 conf	tim23-1 conf
Cc1ccc(CNC(=O)c2ccc(NC(=O)C3=CSCCO3)cc2)cc1	8	i	14	5	1	nt	nt	nt
N#Cc1ccccc1-c1ccccc1C(=O)N1CCCCC1	6	i	28	25	2	nt	nt	nt
O=[N+]([O-])c1c(C(Cl)Cl)nn(-c2ccccc2)c1N1CCCC1	20	i	61*	61*	-4	61*	nt	58*
COc1ccc(C(=O)COc2cccc(NC(=O)c3ccco3)c2)cc1	37	i	24	33	1	nt	nt	nt
O=C(Nc1cccc(NC(=O)c2ccc(-c3ccc(Br)cc3)o2)c1)c1ccccc1	-40	i	1	-10	-16	nt	nt	nt
CC1CCN(S(=O)(=O)c2ccc(NC(=O)c3cccs3)cc2)CC1	42*	i	42*	54*	-10	50*	53*	59*
Nc1nc(Sc2ccc([N+](=O)[O-])cc2[N+](=O)[O-])n[nH]1	4	i	7	11	-31	nt	nt	nt
S=c1[nH]ncn1/N=C/c1cccc(Oc2ccccc2)c1	52*	i	61*	56*	-13	46*	0	56*
CC(C)c1ccc(-c2csc(NC(=O)c3cccs3)c2C(=O)O)cc1	81*	i	76*	67*	30	86*	92*	89*
S=C(Nc1ccccc1)Nc1cccc(Br)c1	23	i	39	28	12	nt	nt	nt
C=C(C)CN(CC)c1nc(N)c2c(N)nc3c(c2c1C#N)CC(=O)N3C12CC3CC(CC(C3)C1)C2	8	nt	27	9	-25	nt	nt	nt
O=S(=O)(/N=C(\Sc1ccc(Cl)cc1)c1ccccc1)c1ccccc1	34	i	45*	55*	-5	40*	nt	81*
CCOC(=O)CSC1=NC(=O)/C(=C/c2ccc(OC)cc2)S1	59*	i	40*	90*	-35	70*	-6	39*
O=C(COC(=O)c1cnccn1)c1ccc(Cl)cc1	-10	i	-13	-1	24	nt	nt	nt
O=[N+]([O-])c1c(Nc2ccccn2)cc(Cl)c2nonc12	95*	i	94*	94*	108*	94*	100*	96*
CCOC(=O)/C(=C\c1ccc(Cl)cc1)c1nc2sc(C)c(C)c2c(=O)[nH]1	44*	i	48*	72*	-46	49*	13	61*
CCOC(=O)CC1=NN(c2ccccc2)C(=O)/C1=C\c1ccc(N(C)C)cc1	51*	i	43*	51*	3	43*	53*	53*
Fc1ccc(CN2CCN(c3ncnc4scc(-c5ccc(F)cc5)c34)CC2)cc1	26	i	50*	54*	-9	46*	nt	53*
O=C(ON=C1CCN(c2ccc([N+](=O)[O-])cc2)CC1)c1ccccc1	52*	i	47*	64*	-25	24	60*	60*

Compound activity: PubChem BioAssay, several laboratories
